# Results published in PubChem BioAssay (NCATS).
# Results filed as inconclusive are left out. Calls of active or inactive are those of the source. The call rests on the fitted dose curve; in most records, active means well fitted cell-killing curve with a large enough effect; inconclusive means small, poorly fitted or top-dose-only effect, or effect the other way; inactive means no such curve, though single readings can be large or run the other way.
# Assay: Quantitative High-Throughput drug screen in 47 multiple myeloma cell lines against the NCATS MIPE library collection: AMO1_DSMZ cell viability assay (AID 1918927; further: nearly all actives have a fitted effect of over 30% in size)
# Conditions: AMO1 myeloma cells viability, CellTiter-Glo ATP luminescence, 48 h; series mostly up to 45.8 µM; viability, % of DMSO: at the top concentration
# Text: PI: Beverly A. Mock Ph.D.
# Laboratory of Cancer Biology and Genetics,
# Center for Cancer Research, National Cancer Institute,
# National Institute of Health, Bethesda, Maryland
# Drug resistance and disease progression are common in multiple myeloma (MM) patients, underscoring the need for new therapeutic combinations. […] We hypothesized that effective combinations would reduce MYC expression and enhance p16 activity. […] These preclinical data identify potentially useful drug combinations for evaluation in drug-resistant MM and reveal potential mechanisms of combined drug sensitivity.
# Described herein is the primary MIPE qHTS used to cherrypick compounds. Validated compounds were then further tested for potential synergistic activiy.
# [1] Peat TJ, Gaikwad SM, Dubois W, Gyabaah-Kessie N, Zhang S, Gorjifard S, Phyo Z, Andres M, Hughitt VK, Simpson RM, Miller MA, Girvin AT, Taylor A, Williams D, D'Antonio N, Zhang Y, Rajagopalan A, Flietner E, Wilson K, Zhang X, Shinn P, Klumpp-Thomas C, McKnight C, Itkin Z, Chen L, Kazandijian D, Zhang J, Michalowski AM, Simmons JK, Keats J, Thomas CJ, Mock BA. Drug combinations identified by high-throughput screening promote cell cycle transition and upregulate Smad pathways in myeloma. Cancer Lett. 2023 Aug 1;568:216284. doi: 10.1016/j.canlet.2023.216284. Epub 2023 Jun 24. PMID: 37356470; PMCID: PMC10408729.
# SEQUENCE No. (e.g., 1, 2, 3, etc.); […] (e.g., Cells, Incubation, Reagent, etc.); VALUE and DESCRIPTION.
# 1; Cells; 5 uL; white, solid bottom 1536-well Greiner assay plate.
# 2; Compounds; 23 nL; Kalypsis pin tool (Wako USA) equipped with a 1536-well pin head to transfer to the assay plates.
# 3; Incubation; 48 hours; 37C incubation.
# 4; Reagent;5uL; CellTiter Glo (Promega).
# 5; Detector; 425V; Luminescence; Viewlux PerkinElmer.
# NOTES (numbers refer to Sequence numbers above)
# 1. The cell-based screening methods employed in this study were like those previously published. Briefly, the corresponding myeloma cell lines were screened in 1,536-well plates with 500 cells, 5-uL per well for inhibition of cell viability (assessed by measuring ATP levels with CellTiterGlo).
# 2. NCATS MIPE 4.0 library of approved and investigational drugs were added using the Kalypsis pin tool. Wells treated with DMSO only for 100% viability and media only wells for 0% viability were used as controls.
# 3. The assay plates were covered and incubated for 48 hours in a 37C, 5% CO2 incubator with controlled humidity.
# 4. After 48 hours, CellTilter-GloTM luminescent substrate mix (Promega) reagent was added to the assay plate and plates we incubated for 5 min at room temperature.
# 5. Signal was measured as median relative luminescence units on a ViewLux (PerkinElmer) multiplate reader.
# [1] Heske CM, Davis MI, Baumgart JT, Wilson K, Gormally MV, Chen L, Zhang X, Ceribelli M, Duveau DY, Guha R, Ferrer M, Arnaldez FI, Ji J, Tran HL, Zhang Y, Mendoza A, Helman LJ, Thomas CJ. Matrix Screen Identifies Synergistic Combination of PARP Inhibitors and Nicotinamide Phosphoribosyltransferase (NAMPT) Inhibitors in Ewing Sarcoma. Clin Cancer Res. 2017 Dec 1;23(23):7301-7311. doi: 10.1158/1078-0432.CCR-17-1121. Epub 2017 Sep 12. PMID: 28899971; PMCID: PMC6636827.
# Potency means the concentration at half of the fitted maximal effect.
SMILES,"viability, % of DMSO",Potency
C=C(C)[C@@H]1CC[C@]2(C(=O)O)CC[C@]3(C)[C@H](CC[C@@H]4[C@@]5(C)CC[C@H](O)C(C)(C)[C@@H]5CC[C@]43C)[C@@H]12,109% (inactive),–
CN(C)CCN1C(=O)c2cccc3cc(N)cc(c23)C1=O,–,4.18 µM (active)
COc1cc(C=CC(=O)CC(=O)C=Cc2ccc(O)c(OC)c2)ccc1O,–,5.4 µM (active)
Cc1cc(C(=O)NOCCO)c(Nc2ccc(I)cc2F)n(C)c1=O,–,0.118 µM (active)
CC(C)(O)Cn1c(NC(=O)c2ccc(-c3cn[nH]c3)s2)nc2cc(CN3CCOCC3)ccc21,–,0.469 µM (active)
C[C@]12CC[C@@H]3c4ccc(O)cc4CC[C@H]3[C@H]1CC[C@H]2O,–,14.8 µM (active)
CC(O)(C#Cc1ccc2c(c1)N(c1nc(N)ncc1Cl)CC2)c1nccs1 (stereo not given),–,13.2 µM (active)
Oc1ccc([C@@H]2Oc3ccc(O)cc3[C@@H]3CCC[C@@H]32)cc1,87.6% (inactive),–
C=CCNC1=C2C[C@@H](C)C[C@H](OC)[C@@H](O)[C@@H](C)C=C(C)[C@H](OC(N)=O)[C@@H](OC)C=CC=C(C)C(=O)NC(=CC1=O)C2=O,–,0.0935 µM (active)
O=C(O)C=Cc1ccc(Cn2ccnc2)cc1,–,0.372 µM (active)
COc1ccc([C@@H]2CNC(=O)C2)cc1OC1CCCC1,103% (inactive),–
CC(=O)ON=C1C(c2c(O)[nH]c3cc(Br)ccc23)=Nc2ccccc21,–,1.87 µM (active)
Nc1nc(N)c2nc(-c3cccc(O)c3)c(-c3cccc(O)c3)nc2n1,–,7.43 µM (active)
CCCNC(=O)[C@H]1O[C@H]1C(=O)N[C@H](C(=O)N1CCC[C@@H]1C(=O)OC)C(C)CC (stereo not given in full),–,4.69 µM (active)
CN[C@@H]1C[C@H]2O[C@@](C)([C@H]1OC)n1c3ccccc3c3c4c(c5c6ccccc6n2c5c31)C(=O)N[C@H]4O,–,0.332 µM (active)
CC[C@]12C=CCN3CC[C@@]4(c5cc([C@@]6(C(=O)OC)C[C@H]7C[C@@H](C(C)(F)F)CN(Cc8c6[nH]c6ccccc86)C7)c(OC)cc5N(C)[C@H]4[C@@](O)(C(=O)OC)[C@H]1OC(C)=O)[C@@H]32,–,0.0059 µM (active)
CC[C@H]1OC(=O)[C@H](C)[C@@H](O[C@H]2C[C@@](C)(OC)[C@@H](O)[C@H](C)O2)[C@H](C)[C@@H](O[C@@H]2O[C@@H](C)C[C@H](N(C)C)[C@@H]2O)[C@](C)(O)C[C@@H](C)C(=O)[C@H](C)[C@@H](O)[C@]1(C)O,93.6% (inactive),–
NC(=O)c1ncn([C@@H]2O[C@H](CO)[C@@H](O)[C@@H]2O)c1O,97.5% (inactive),–
CC(=O)N[C@H]1[C@@H]([C@H](O)[C@H](O)CO)OC(C(=O)O)=C[C@@H]1N=C(N)N,125% (inactive),–
CC(C)Oc1ccc(C(=O)N[C@H](CNC(=O)CN(C)C)Cc2ccc(-c3cn4cccc([C@H](C)O)c4n3)cc2)cc1Cl,–,0.332 µM (active)

SMILES,"viability, % of DMSO",Potency
C=CC(=O)Nc1cc(NC(=O)c2ccc(C)c(NC(=O)c3ccno3)c2)cc(C(F)(F)F)c1,–,5.26 µM (active)
CC(=O)O[C@H]1C[C@@H]2CC[C@H]3[C@H]4C[C@H]([N+]5(C)CCCCC5)[C@@H](OC(C)=O)[C@@]4(C)CC[C@@H]3[C@@]2(C)C[C@H]1N1CCCCC1,134% (inactive),–
COC(=O)[C@H](CCCN=C(N)N)NS(=O)(=O)c1ccc(C)cc1,124% (inactive),–
O=C(O)C[C@H](O)C[C@H](O)C=Cc1c(C2CC2)nc2ccccc2c1-c1ccc(F)cc1,–,9.35 µM (active)
CN1CCCN(C(=O)c2cccc(-c3ccc(C=C4C(=O)Nc5ccc(Cl)cc54)o3)c2)CC1,–,7.43 µM (active)
C=C1C[C@@]2(O)O[C@@]3(C[C@H]2C(C)C)[C@H](C)CC[C@H]13,99.5% (inactive),–
CCCCCCCCc1ccc(CCC(N)(CO)CO)cc1,–,8.33 µM (active)
CC[C@H]1OC(=O)[C@H](C)[C@@H](O[C@H]2C[C@@](C)(OC)[C@@H](O)[C@H](C)O2)[C@H](C)[C@@H](O[C@@H]2O[C@H](C)C[C@H](N(C)C)[C@@H]2O)[C@](C)(OC)C[C@@H](C)C(=O)[C@H](C)[C@@H](O)[C@]1(C)O,99.9% (inactive),–
C[C@@H](Oc1ccc2[nH]nc(C=Cc3cnn(CCO)c3)c2c1)c1c(Cl)cncc1Cl,91.6% (inactive),–
O=C(O)c1ccc(Nc2ncc3c(n2)-c2ccc(Cl)cc2C(c2c(F)cccc2F)=NC3)cc1,–,0.187 µM (active)
COC(=O)C1C2CC3c4[nH]c5cc(OC)ccc5c4CCN3CC2CC(OC(=O)c2cc(OC)c(OC)c(OC)c2)C1OC (stereo not given),–,20.9 µM (active)
C=C[C@@H]1CN2CCC1C[C@H]2[C@H](O)c1ccnc2ccc(OC)cc12 (stereo not given in full),73.1% (inactive),–
CC(C)c1cc(C(C)C)c(CC(=O)NS(=O)(=O)Oc2c(C(C)C)cccc2C(C)C)c(C(C)C)c1,–,4.69 µM (active)
Cn1cc(CNCC2CCN(c3ncc(C(=O)NO)cn3)CC2)c2ccccc21,–,0.0526 µM (active)
O=C1c2cccc(O)c2C(=O)c2c(O)cc(CO)cc21,100% (inactive),–
c1ccc(CNc2nc(NCc3ccccc3)c3ccccc3n2)cc1,–,8.33 µM (active)
CC(C)NC[C@@H](C(=O)N1CCN(c2ncnc3c2[C@H](C)C[C@H]3O)CC1)c1ccc(Cl)cc1,–,4.18 µM (active)
COc1cccc2c1C(=O)c1c(O)c3c(c(O)c1C2=O)C[C@@](O)(C(=O)CO)C[C@@H]3O[C@H]1C[C@H](N)[C@@H](O)[C@H](C)O1,–,1.18 µM (active)
Cc1ccc(-n2[nH]c(C)c(N=Nc3cccc(-c4cccc(C(=O)O)c4)c3O)c2=O)cc1C,111% (inactive),–
N#CNC(=NCCCCCCOc1ccc(Cl)cc1)Nc1ccncc1,–,0.0187 µM (active)
